Measurements reported in PubChem BioAssay (NCI).
The panel holds about 83,000 compounds, 20% with a hit somewhere; the sample as a whole holds those more often.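 Compound tested at a single concentration for 48 hours in 96-well plates; a percent growth value below 10 was scored as active.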 Unmarked numbers belong to inactive results. Activity calls are given as the source filed them.

Each molecule was assayed on MOLT-4 leukemia (assay: NCI-60 one-dose screen, 48 h (100 = growth as untreated, 0 = no growth, -100 = all killed)). Settings: 10 µM unless noted.
For CN1CCN(CCCNC(=O)c2c3c(n4ccccc24)C(=O)c2ncccc2C3=O)CC1, the growth was -35.1% (active). CN1CCN(CC(=O)N(C)c2ccc(N=C(c3ccccc3)c3c(O)[nH]c4ccc([N+](=O)[O-])cc34)cc2)CC1 gave a growth of 15.7%. Molecule CCCCCCCCNc1ncnc2c1ncn2Cc1nnc2c3ccccc3c(Cl)nn12 has a growth of 12.3%. CC/C(=C(/c1ccc(Cl)cc1)c1ccc(OCCCN(C)C)cc1)c1ccc(OC)cc1 gave a growth of 28.1%. CCN(CC)CCCNC(=O)c1c2c(n3ccccc13)C(=O)c1ncccc1C2=O was tested, and the growth was -40.6% (active). Work on CCCn1cnc2c(c1=N)C(c1ccc(Cl)cc1)c1sc3c(F)cccc3c1O2 (stereo unspecified) yielded a growth of 56.7%. With O=C(COc1ccc(/C=C2\Oc3ccccc3C2=O)cc1)Nc1nccs1 the growth was 42.3%. Cc1c(C(=O)C(SC(=S)N2CCOCC2)SC(=S)N2CCOCC2)nnn1-c1ccc([N+](=O)[O-])cc1 gave a growth of 91.1%. Work on O=[N+]([O-])c1ccc(Oc2cccc3c(Oc4ccc([N+](=O)[O-])cc4[N+](=O)[O-])cccc23)c([N+](=O)[O-])c1 yielded a growth of 102%. CN(C)CCOc1ccc(/C(=C(/CCCCCCCCCC[P+](c2ccccc2)(c2ccccc2)c2ccccc2)c2ccccc2)c2ccccc2)cc1 was tested, and the growth was -60% (active). CC1(C)CC[C@]2(CO)CC[C@]3(C)C(=CC[C@@H]4[C@@]5(C)CCNCC(C)(C)[C@@H]5CC[C@]43C)[C@@H]2C1 showed a growth of 49.3%. For O=c1oc2ccccc2cc1-c1nn(-c2ccccc2)cc1/C=N/Nc1nc(-c2ccccc2)c(N=Nc2ccccc2)s1, the growth was 53.5%. In the case of COc1cc(/C=C2\CN(S(=O)(=O)c3ccc(C)cc3)C/C(=C\c3cc(CN4CCCC4)c(O)c(OC)c3)C2=O)cc(CN2CCCC2)c1O, the growth is reported as -8.53% (active). Nc1ccc(Cl)c2c(=O)c3ccccc3[nH]c12 was tested, and the growth was 74.1%. COC(=O)c1sc(-c2ccc(C)cc2)cc1O was tested, and the growth was 87.7%. CCOC(=O)CSc1nc2sc3c(c2c(=O)n1-c1ccccc1)CCCCC3 was tested, and the growth was 102%. With O=C1NCCS(=O)(=O)/C1=C\C=C\c1cccc(C(F)(F)F)c1 the growth was 8.72% (active). For COc1cc(/C=C2\C(=O)N(CCOc3cc(O)c4c(=O)cc(-c5ccccc5)oc4c3)c3ccccc32)cc(OC)c1O, the growth was 51.8%. CNC1=C([N+](=O)[O-])C(c2ccc(OC)cc2)C(C#N)=C(c2ccc[nH]2)O1 (stereo unspecified) gave a growth of 108%. COc1cccc2cc(N(C)c3ncnc4ccccc34)ccc12 gave a growth of 16.8%. Cc1[nH]c(C(=O)Nc2ccc(C(N)=O)cc2OC(C)C)c(Cl)c1Cl gave a growth of 89.2%. For Nc1nc(N)c2c(n1)NC(c1cccc(Nc3ccnc4cc(C(F)(F)F)ccc34)c1)CC(c1ccc(Cl)cc1)=N2 (stereo unspecified), the growth was 7.52% (active). With COC1=C(OC)C(=O)C(CCCCCCCCCCO)=C(C)C1=O the growth was 28.1%. O=C1c2c(c3c4cccnc4[nH]c3c3ccc4ccccc4c23)C(=O)N1O was tested, and the growth was 6.42% (active). CCN1CCN(C(=O)[C@]23CC[C@@H](C)[C@H](C)[C@@H]2C2=CC[C@@H]4[C@@]5(C)C/C(=C/c6ccncc6)C(=O)C(C)(C)[C@@H]5CC[C@@]4(C)[C@]2(C)CC3)CC1 was tested, and the growth was 0.087% (active). In the case of CN(C)CCOc1nc2c3cc([N+](=O)[O-])ccc3nn2c2ccccc12, the growth is reported as 2.34% (active). In the case of O=C(c1ccccc1)[C@@H](c1ccccc1)[C@]1(O)C(=O)Nc2ccccc21, the growth is reported as 102%. In the case of CCOC(=O)C1=C(c2ccccc2)N=C2SC=C(c3cccc([N+](=O)[O-])c3)N2C1c1ccc(O)cc1 (stereo unspecified), the growth is reported as 111%. With Cn1nc(-c2ccc(Cl)cc2)nc2c(=O)n(C)c(=O)nc1-2 the growth was -47.3% (active). COC1CC(O)C2=C(CC3C(/C(C)=C\CC=C(C)C)CCC3(C)O2)C1=O (stereo unspecified) showed a growth of 92.2%. For COc1cc(C(=O)/C=C/c2c(-c3cccs3)nc3sc(C)cn23)cc(OC)c1OC, the growth was -2.47% (active). In the case of CSc1nc(N)c2c(n1)NC(c1ccccc1)C1CCc3ccccc3C1=N2 (stereo unspecified), the growth is reported as 27.9%. For COC(=O)c1c(C)nc(C)c2c1C(=O)C(Br)=C(NCCCCO)C2=O, the growth was 79.5%. COc1ccc(S(=O)(=O)Oc2ccc(-c3sc4cc(OS(=O)(=O)c5ccc(OC)cc5)ccc4c3C(=O)c3ccc(OCCN4CCCCC4)cc3)cc2)cc1 gave a growth of 89.3%. With C=C(c1ccc(C(=O)O)c(F)c1)c1cc2c(cc1C)C(C)(C)C=CC2(C)C the growth was 87.3%. COc1cc(C2=Nc3c(N)nc(N)nc3NC(c3cccc(Nc4ccnc5cc(C(F)(F)F)ccc45)c3)C2)cc(OC)c1OC (stereo unspecified) showed a growth of 19.2%.

These molecules were tested on SR leukemia in the same assay as above. Settings: 10 µM unless noted.
For CN1CCN(CCCNC(=O)c2c3c(n4ccccc24)C(=O)c2ncccc2C3=O)CC1, the growth was -8.6% (active). Work on CN1CCN(CC(=O)N(C)c2ccc(N=C(c3ccccc3)c3c(O)[nH]c4ccc([N+](=O)[O-])cc34)cc2)CC1 yielded a growth of 19.4%. In the case of CCCCCCCCNc1ncnc2c1ncn2Cc1nnc2c3ccccc3c(Cl)nn12, the growth is reported as 16.7%. In the case of CC/C(=C(/c1ccc(Cl)cc1)c1ccc(OCCCN(C)C)cc1)c1ccc(OC)cc1, the growth is reported as -40.6% (active). For CCN(CC)CCCNC(=O)c1c2c(n3ccccc13)C(=O)c1ncccc1C2=O, the growth was -22.6% (active). With CCCn1cnc2c(c1=N)C(c1ccc(Cl)cc1)c1sc3c(F)cccc3c1O2 (stereo unspecified) the growth was 24.7%. For Cc1ccc(C23CCC(=O)N2CCc2cncn23)cc1 (stereo unspecified), the growth was 126%. For O=C(COc1ccc(/C=C2\Oc3ccccc3C2=O)cc1)Nc1nccs1, the growth was 0% (active). In the case of Cc1c(C(=O)C(SC(=S)N2CCOCC2)SC(=S)N2CCOCC2)nnn1-c1ccc([N+](=O)[O-])cc1, the growth is reported as 69.7%. O=[N+]([O-])c1ccc(Oc2cccc3c(Oc4ccc([N+](=O)[O-])cc4[N+](=O)[O-])cccc23)c([N+](=O)[O-])c1 showed a growth of 77.5%. With CN(C)CCOc1ccc(/C(=C(/CCCCCCCCCC[P+](c2ccccc2)(c2ccccc2)c2ccccc2)c2ccccc2)c2ccccc2)cc1 the growth was -53.4% (active). In the case of CC1(C)CC[C@]2(CO)CC[C@]3(C)C(=CC[C@@H]4[C@@]5(C)CCNCC(C)(C)[C@@H]5CC[C@]43C)[C@@H]2C1, the growth is reported as -24.3% (active). Molecule O=c1oc2ccccc2cc1-c1nn(-c2ccccc2)cc1/C=N/Nc1nc(-c2ccccc2)c(N=Nc2ccccc2)s1 has a growth of 21.9%. In the case of COc1cc(/C=C2\CN(S(=O)(=O)c3ccc(C)cc3)C/C(=C\c3cc(CN4CCCC4)c(O)c(OC)c3)C2=O)cc(CN2CCCC2)c1O, the growth is reported as -19.4% (active). Molecule Nc1ccc(Cl)c2c(=O)c3ccccc3[nH]c12 has a growth of 100%. In the case of COC(=O)c1sc(-c2ccc(C)cc2)cc1O, the growth is reported as 81.9%. CCOC(=O)CSc1nc2sc3c(c2c(=O)n1-c1ccccc1)CCCCC3 gave a growth of 103%. With O=C1NCCS(=O)(=O)/C1=C\C=C\c1cccc(C(F)(F)F)c1 the growth was 6.61% (active). Work on COc1cc(/C=C2\C(=O)N(CCOc3cc(O)c4c(=O)cc(-c5ccccc5)oc4c3)c3ccccc32)cc(OC)c1O yielded a growth of 39%. CNC1=C([N+](=O)[O-])C(c2ccc(OC)cc2)C(C#N)=C(c2ccc[nH]2)O1 (stereo unspecified) showed a growth of 98.2%. COc1cccc2cc(N(C)c3ncnc4ccccc34)ccc12 was tested, and the growth was 9.25% (active). Cc1[nH]c(C(=O)Nc2ccc(C(N)=O)cc2OC(C)C)c(Cl)c1Cl gave a growth of 79.2%. In the case of Nc1nc(N)c2c(n1)NC(c1cccc(Nc3ccnc4cc(C(F)(F)F)ccc34)c1)CC(c1ccc(Cl)cc1)=N2 (stereo unspecified), the growth is reported as 3.26% (active). Molecule COC1=C(OC)C(=O)C(CCCCCCCCCCO)=C(C)C1=O has a growth of 24%. Molecule O=C1c2c(c3c4cccnc4[nH]c3c3ccc4ccccc4c23)C(=O)N1O has a growth of 17.8%. For CCN1CCN(C(=O)[C@]23CC[C@@H](C)[C@H](C)[C@@H]2C2=CC[C@@H]4[C@@]5(C)C/C(=C/c6ccncc6)C(=O)C(C)(C)[C@@H]5CC[C@@]4(C)[C@]2(C)CC3)CC1, the growth was -12.8% (active). C=CC(=O)Nc1ccc2ncnc(Nc3cccc(NS(=O)(=O)CCC)c3Cl)c2c1 gave a growth of 35.7%. In the case of COc1ccccc1/C=C/C1=C(C)CCC(c2ccccc2OC)C1C (stereo unspecified), the growth is reported as -13.2% (active). In the case of CN(C)CCOc1nc2c3cc([N+](=O)[O-])ccc3nn2c2ccccc12, the growth is reported as 7.43% (active). With COc1ccc(-c2nc(SCCC(C)C)nc(N/N=C(/C)c3ccc(N)cc3)c2C#N)cc1 the growth was 90.2%. For O=C(c1ccccc1)[C@@H](c1ccccc1)[C@]1(O)C(=O)Nc2ccccc21, the growth was 102%. CCOC(=O)C1=C(c2ccccc2)N=C2SC=C(c3cccc([N+](=O)[O-])c3)N2C1c1ccc(O)cc1 (stereo unspecified) showed a growth of 109%. In the case of Cn1nc(-c2ccc(Cl)cc2)nc2c(=O)n(C)c(=O)nc1-2, the growth is reported as -40.5% (active). COC1CC(O)C2=C(CC3C(/C(C)=C\CC=C(C)C)CCC3(C)O2)C1=O (stereo unspecified) was tested, and the growth was 86.4%. With COc1cc(C(=O)/C=C/c2c(-c3cccs3)nc3sc(C)cn23)cc(OC)c1OC the growth was 4.77% (active). CSc1nc(N)c2c(n1)NC(c1ccccc1)C1CCc3ccccc3C1=N2 (stereo unspecified) was tested, and the growth was 8.22% (active). COC(=O)c1c(C)nc(C)c2c1C(=O)C(Br)=C(NCCCCO)C2=O was tested, and the growth was 46.4%. COc1ccc(S(=O)(=O)Oc2ccc(-c3sc4cc(OS(=O)(=O)c5ccc(OC)cc5)ccc4c3C(=O)c3ccc(OCCN4CCCCC4)cc3)cc2)cc1 gave a growth of 102%. C=C(c1ccc(C(=O)O)c(F)c1)c1cc2c(cc1C)C(C)(C)C=CC2(C)C was tested, and the growth was 91.6%. In the case of COc1cc(C2=Nc3c(N)nc(N)nc3NC(c3cccc(Nc4ccnc5cc(C(F)(F)F)ccc45)c3)C2)cc(OC)c1OC (stereo unspecified), the growth is reported as 0.109% (active).
